Measurements reported in the supplement of paper PMC8975748.
Structures can show the parent of a compound that is named as a salt. ± gives the standard deviation of the averaged measurements.

How the values were obtained:
[1] = tested on: Saccharomyces cerevisiae BY4741 SeMeCo community; test: mean cell size (pixel area) (pixels); higher = larger cells; conditions: 10 µM; 24 h; SM minimal medium
Method in brief: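 A four-plasmid fluorescent Saccharomyces cerevisiae BY4741 community was tested; each plasmid complements one auxotrophy and carries a fluorescent marker. An overnight preculture at OD600 = 1.0 was diluted to OD600 = 0.3, and 70 µl was added to 384-well plates acoustically predosed with drug (final 10 µM) in SM medium for 24 h. Cells were fixed with paraformaldehyde and imaged by automated confocal microscopy, with analysis in Harmony. Mean cell pixel area per well is averaged over 3 replicates. Same SeMeCo high-content imaging drug screen: Selleck FDA-approved drugs at 10 µM, 24 h in SM medium, 384-well plates, 3 replicates.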

[2] = tested on: Saccharomyces cerevisiae BY4741 SeMeCo community; test: z-score of subpopulation abundance vs DMSO median, subpopulation auxotrophic for M; higher = larger share of this subpopulation than in DMSO controls; conditions: 10 µM; 24 h; SM minimal medium; subpopulation (auxotrophy): M
Method in brief: (§1)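 Four plasmids, each restoring a single auxotrophy and encoding a distinct fluorescent protein, were carried by a Saccharomyces cerevisiae BY4741 community. After overnight growth to OD600 1.0 and dilution to 0.3, 70 µl per well was grown for 24 h in minimal SM medium on 384-well plates acoustically predosed with library drugs at 10 µM final. Following paraformaldehyde fixation, automated confocal microscopy was used, with single-auxotroph fluorescent strains defining thresholds and autofluorescence correction. Subpopulation abundance was then scored as a z-score against the vehicle-well median.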

[3] = tested on: Saccharomyces cerevisiae BY4741 SeMeCo community; test: z-score of subpopulation abundance vs DMSO median, subpopulation auxotrophic for L; higher = larger share of this subpopulation than in DMSO controls; conditions: 10 µM; 24 h; SM minimal medium; subpopulation (auxotrophy): L
Method in brief: as §1

[4] = tested on: Saccharomyces cerevisiae BY4741 SeMeCo community; test: z-score of subpopulation abundance vs DMSO median, subpopulation auxotrophic for H; higher = larger share of this subpopulation than in DMSO controls; conditions: 10 µM; 24 h; SM minimal medium; subpopulation (auxotrophy): H
Method in brief: as §1

[5] = tested on: Saccharomyces cerevisiae BY4741 SeMeCo community; test: z-score of subpopulation abundance vs DMSO median, subpopulation auxotrophic for LU; higher = larger share of this subpopulation than in DMSO controls; conditions: 10 µM; 24 h; SM minimal medium; subpopulation (auxotrophy): LU
Method in brief: as §1

[6] = tested on: Saccharomyces cerevisiae BY4741 SeMeCo community; test: z-score of subpopulation abundance vs DMSO median, subpopulation auxotrophic for HM; higher = larger share of this subpopulation than in DMSO controls; conditions: 10 µM; 24 h; SM minimal medium; subpopulation (auxotrophy): HM
Method in brief: as §1

[7] = tested on: Saccharomyces cerevisiae BY4741 SeMeCo community; test: z-score of subpopulation abundance vs DMSO median, subpopulation auxotrophic for HU; higher = larger share of this subpopulation than in DMSO controls; conditions: 10 µM; 24 h; SM minimal medium; subpopulation (auxotrophy): HU
Method in brief: as §1

[8] = tested on: Saccharomyces cerevisiae BY4741 SeMeCo community; test: z-score of subpopulation abundance vs DMSO median, subpopulation auxotrophic for UM; higher = larger share of this subpopulation than in DMSO controls; conditions: 10 µM; 24 h; SM minimal medium; subpopulation (auxotrophy): UM
Method in brief: as §1

[9] = tested on: Saccharomyces cerevisiae BY4741 SeMeCo community; test: z-score of subpopulation abundance vs DMSO median, subpopulation auxotrophic for HL; higher = larger share of this subpopulation than in DMSO controls; conditions: 10 µM; 24 h; SM minimal medium; subpopulation (auxotrophy): HL
Method in brief: as §1

[10] = tested on: Saccharomyces cerevisiae BY4741 SeMeCo community; test: z-score of subpopulation abundance vs DMSO median, subpopulation auxotrophic for HLU; higher = larger share of this subpopulation than in DMSO controls; conditions: 10 µM; 24 h; SM minimal medium; subpopulation (auxotrophy): HLU
Method in brief: as §1

[11] = tested on: Saccharomyces cerevisiae BY4741 SeMeCo community; test: z-score of subpopulation abundance vs DMSO median, subpopulation auxotrophic for HLM; higher = larger share of this subpopulation than in DMSO controls; conditions: 10 µM; 24 h; SM minimal medium; subpopulation (auxotrophy): HLM
Method in brief: as §1

[12] = tested on: Saccharomyces cerevisiae BY4741 SeMeCo community; test: z-score of subpopulation abundance vs DMSO median, subpopulation auxotrophic for HUM; higher = larger share of this subpopulation than in DMSO controls; conditions: 10 µM; 24 h; SM minimal medium; subpopulation (auxotrophy): HUM
Method in brief: as §1

[13] = tested on: Saccharomyces cerevisiae BY4741 SeMeCo community; test: z-score of subpopulation abundance vs DMSO median, subpopulation auxotrophic for LUM; higher = larger share of this subpopulation than in DMSO controls; conditions: 10 µM; 24 h; SM minimal medium; subpopulation (auxotrophy): LUM
Method in brief: as §1

[14] = tested on: Saccharomyces cerevisiae BY4741 SeMeCo community; test: z-score of subpopulation abundance vs DMSO median, subpopulation auxotrophic for U; higher = larger share of this subpopulation than in DMSO controls; conditions: 10 µM; 24 h; SM minimal medium; subpopulation (auxotrophy): U
Method in brief: as §1

[15] = tested on: Saccharomyces cerevisiae BY4741 SeMeCo community; test: z-score of subpopulation abundance vs DMSO median, subpopulation auxotrophic for HLUM; higher = larger share of this subpopulation than in DMSO controls; conditions: 10 µM; 24 h; SM minimal medium; subpopulation (auxotrophy): HLUM
Method in brief: as §1

[16] = tested on: Saccharomyces cerevisiae BY4741 SeMeCo community; test: z-score of prototroph abundance vs DMSO median; higher = larger share of this subpopulation than in DMSO controls; conditions: 10 µM; 24 h; SM minimal medium; subpopulation (auxotrophy): Prototroph
Method in brief: as §1

[17] = tested on: Saccharomyces cerevisiae BY4741 SeMeCo community; test: z-score of subpopulation abundance vs DMSO median, subpopulation auxotrophic for LM; higher = larger share of this subpopulation than in DMSO controls; conditions: 10 µM; 24 h; SM minimal medium; subpopulation (auxotrophy): LM
Method in brief: as §1

SMILES: CO/N=C(\C(=O)N[C@@H]1C(=O)N2C(C(=O)[O-])=C(C[n+]3cccc4c3CCC4)CS[C@H]12)c1csc(N)n1 [Cefpirome sulfate]
- mean cell size [1]: 12.5 ± 0.22
- z-score of subpopulation abundance [2]: 0.51
- z-score of subpopulation abundance [3]: 1.19
- z-score of subpopulation abundance [4]: 0.64
- z-score of subpopulation abundance [5]: -0.12
- z-score of subpopulation abundance [6]: 0.31
- z-score of subpopulation abundance [7]: -0.75
- z-score of subpopulation abundance [8]: 0.21
- z-score of subpopulation abundance [9]: -0.18
- z-score of subpopulation abundance [10]: -0.14
- z-score of subpopulation abundance [11]: -0.14
- z-score of subpopulation abundance [12]: 0
- z-score of subpopulation abundance [13]: 0.18

SMILES: COc1ccc2[nH]c([S@@+]([O-])Cc3ncc(C)c(OC)c3C)nc2c1 [NEXIUM (esomeprazole magnesium)]
- mean cell size [1]: 12.5 ± 0.14
- z-score of subpopulation abundance [2]: 0.2
- z-score of subpopulation abundance [3]: 1.11
- z-score of subpopulation abundance [14]: -0.8
- z-score of subpopulation abundance [4]: 3.24
- z-score of subpopulation abundance [5]: 0.11
- z-score of subpopulation abundance [7]: 0.68
- z-score of subpopulation abundance [8]: -1.82
- z-score of subpopulation abundance [9]: 1.91
- z-score of subpopulation abundance [10]: 1.46
- z-score of subpopulation abundance [11]: 1.32
- z-score of subpopulation abundance [12]: -0.41
- z-score of subpopulation abundance [13]: 0.51
- z-score of subpopulation abundance [15]: -0.44

SMILES: CC[C@@]1(O)C(=O)OCc2c1cc1n(c2=O)Cc2cc3cc(O)ccc3nc2-1 [Hydroxy Camptothecine]
- z-score of prototroph abundance [16]: 1.27
- z-score of subpopulation abundance [2]: 3.88
- z-score of subpopulation abundance [3]: 2.31
- z-score of subpopulation abundance [14]: -5.21
- z-score of subpopulation abundance [4]: 3.18
- z-score of subpopulation abundance [5]: -3.85
- z-score of subpopulation abundance [17]: 3.19
- z-score of subpopulation abundance [6]: 3.39
- z-score of subpopulation abundance [7]: -4.32
- z-score of subpopulation abundance [8]: -4.43
- z-score of subpopulation abundance [9]: 2.22
- z-score of subpopulation abundance [10]: -1.2
- z-score of subpopulation abundance [11]: 1.86
- z-score of subpopulation abundance [12]: -1.9
- z-score of subpopulation abundance [13]: -1.35
- z-score of subpopulation abundance [15]: 0.8

SMILES: CCC(=O)O[C@@H]1CC(=O)O[C@H](C)C/C=C/C=C/[C@H](O)[C@H](C)C[C@H](CC=O)[C@H](O[C@@H]2O[C@H](C)[C@@H](O[C@H]3C[C@@](C)(O)[C@@H](OC(=O)CC)[C@H](C)O3)[C@H](N(C)C)[C@H]2O)[C@H]1OC [Midecamycin]
- z-score of prototroph abundance [16]: -0.41
- z-score of subpopulation abundance [2]: 1.11
- z-score of subpopulation abundance [3]: -0.17
- z-score of subpopulation abundance [14]: -0.73
- z-score of subpopulation abundance [4]: 0.88
- z-score of subpopulation abundance [5]: -0.66
- z-score of subpopulation abundance [17]: 0.61
- z-score of subpopulation abundance [6]: 1.3
- z-score of subpopulation abundance [8]: -0.3
- z-score of subpopulation abundance [9]: 1.52
- z-score of subpopulation abundance [10]: -0.1
- z-score of subpopulation abundance [11]: 0.18
- z-score of subpopulation abundance [12]: 0.7
- z-score of subpopulation abundance [13]: -0.4
- z-score of subpopulation abundance [15]: -0.96

SMILES: CC(=O)[C@@]1(O)CC[C@H]2[C@@H]3C[C@H](C)C4=CC(=O)CC[C@]4(C)[C@H]3CC[C@@]21C [Medroxyprogesterone]
- z-score of prototroph abundance [16]: -0.12
- z-score of subpopulation abundance [2]: 0.07
- z-score of subpopulation abundance [3]: 0.51
- z-score of subpopulation abundance [14]: 0.2
- z-score of subpopulation abundance [4]: -0.26
- z-score of subpopulation abundance [5]: 0.44
- z-score of subpopulation abundance [17]: 0.45
- z-score of subpopulation abundance [7]: 0.01
- z-score of subpopulation abundance [8]: -0.35
- z-score of subpopulation abundance [10]: 1.06
- z-score of subpopulation abundance [11]: 0.49
- z-score of subpopulation abundance [12]: -0.08
- z-score of subpopulation abundance [13]: 0.93

SMILES: C=C1CCC2C(C)(CO)C(O)CCC2(C)C1CC=C1C=COC1=O (stereo unspecified) [Dehydroandrographolide]
- z-score of subpopulation abundance [2]: 0.35
- z-score of subpopulation abundance [3]: 1.46
- z-score of subpopulation abundance [14]: -0.43
- z-score of subpopulation abundance [4]: 0.8
- z-score of subpopulation abundance [5]: 1.6
- z-score of subpopulation abundance [17]: 1.74
- z-score of subpopulation abundance [6]: 0.87
- z-score of subpopulation abundance [7]: 0.11
- z-score of subpopulation abundance [8]: 0.16
- z-score of subpopulation abundance [9]: 1.67
- z-score of subpopulation abundance [10]: 0.64
- z-score of subpopulation abundance [11]: 0.5
- z-score of subpopulation abundance [12]: 0.26
- z-score of subpopulation abundance [13]: 1.23
- z-score of subpopulation abundance [15]: 0.91

SMILES: O=C(O)c1cc(O)c2c(c1)[C@H]([C@H]1c3cc(C(=O)O)cc(O)c3C(=O)c3c(O[C@@H]4O[C@H](CO)[C@@H](O)[C@H](O)[C@H]4O)cccc31)c1cccc(O[C@@H]3O[C@H](CO)[C@@H](O)[C@H](O)[C@H]3O)c1C2=O [Sennoside A]
- z-score of prototroph abundance [16]: 0.91
- z-score of subpopulation abundance [2]: -1.76
- z-score of subpopulation abundance [3]: -0.65
- z-score of subpopulation abundance [14]: 0.7
- z-score of subpopulation abundance [4]: 0
- z-score of subpopulation abundance [5]: 0.29
- z-score of subpopulation abundance [17]: -0.8
- z-score of subpopulation abundance [7]: 0.33
- z-score of subpopulation abundance [8]: -0.14
- z-score of subpopulation abundance [9]: 0.29
- z-score of subpopulation abundance [10]: -0.71
- z-score of subpopulation abundance [11]: -1.24
- z-score of subpopulation abundance [12]: -0.7
- z-score of subpopulation abundance [13]: -0.81
- z-score of subpopulation abundance [15]: -1.25
